# Substitutions are numbered along the chain they refer to.
# Experiments:
# Experiment in all cases: protein-binding microarray (PBM); PBM: ~300 nM protein, 6 mM HEPES pH 7.8, 80 mM KCl, 0.5 mM EDTA, 0.5 mM EGTA, 6% glycerol, 35 ng/ul poly-dIdC, 1% milk, 1 h, room temperature; Ap Aiptasia and Nv Nematostella (sea anemones) / Co Capsaspora / Aq Amphimedon (sponge) / Dm Drosophila / Hu human; RHD is the Rel homology domain; high values mean tight binding
# Conditions in all cases: dsDNA, one strand shown
# GST-Ap-NF-kB RHD = biological target: T1, GST-Ap-NF-kB RHD (Exaiptasia pallida (Aiptasia), UniProt A0A913YAJ5 2-422)
# T1 sequence: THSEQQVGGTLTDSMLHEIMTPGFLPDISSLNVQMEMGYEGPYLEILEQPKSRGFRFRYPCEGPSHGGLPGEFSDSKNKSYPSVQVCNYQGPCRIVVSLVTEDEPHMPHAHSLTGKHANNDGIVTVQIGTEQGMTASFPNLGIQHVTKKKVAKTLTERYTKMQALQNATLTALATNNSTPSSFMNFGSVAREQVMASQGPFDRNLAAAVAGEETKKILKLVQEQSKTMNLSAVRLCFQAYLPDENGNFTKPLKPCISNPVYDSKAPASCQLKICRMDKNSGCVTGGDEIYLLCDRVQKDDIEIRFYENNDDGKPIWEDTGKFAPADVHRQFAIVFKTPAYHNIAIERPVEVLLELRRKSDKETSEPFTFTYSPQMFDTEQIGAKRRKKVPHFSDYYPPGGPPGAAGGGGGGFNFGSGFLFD
# [1] = biological target: T2, GST-Nv-NF-kB (Cys allele) (Nematostella vectensis, UniProt E5G601 2-411)
# T2 sequence: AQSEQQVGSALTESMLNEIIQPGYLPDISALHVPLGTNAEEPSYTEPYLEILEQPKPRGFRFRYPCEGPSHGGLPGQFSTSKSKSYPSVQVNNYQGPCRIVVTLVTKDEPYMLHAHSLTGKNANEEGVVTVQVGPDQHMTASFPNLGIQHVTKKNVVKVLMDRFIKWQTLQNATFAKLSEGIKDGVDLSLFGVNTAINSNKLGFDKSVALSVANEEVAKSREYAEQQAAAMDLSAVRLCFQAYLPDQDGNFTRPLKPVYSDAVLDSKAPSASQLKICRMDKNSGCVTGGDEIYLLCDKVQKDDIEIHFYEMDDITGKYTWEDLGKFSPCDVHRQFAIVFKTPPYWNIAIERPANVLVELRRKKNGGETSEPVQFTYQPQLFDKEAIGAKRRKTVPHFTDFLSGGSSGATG
# [2] = biological target: T3, GST-Nv-NF-kB (Ser allele) (Nematostella vectensis, UniProt A7UNT2 2-411)
# T3 sequence: T2 sequence with Q21R, C66S, S207N, E215Q, V217A, E225K, A268E, D399E
# GST-Co-NF-kB = biological target: T4, GST-Co-NF-kB (Capsaspora owczarzaki, UniProt F1ARL5 200-546)
# T4 sequence: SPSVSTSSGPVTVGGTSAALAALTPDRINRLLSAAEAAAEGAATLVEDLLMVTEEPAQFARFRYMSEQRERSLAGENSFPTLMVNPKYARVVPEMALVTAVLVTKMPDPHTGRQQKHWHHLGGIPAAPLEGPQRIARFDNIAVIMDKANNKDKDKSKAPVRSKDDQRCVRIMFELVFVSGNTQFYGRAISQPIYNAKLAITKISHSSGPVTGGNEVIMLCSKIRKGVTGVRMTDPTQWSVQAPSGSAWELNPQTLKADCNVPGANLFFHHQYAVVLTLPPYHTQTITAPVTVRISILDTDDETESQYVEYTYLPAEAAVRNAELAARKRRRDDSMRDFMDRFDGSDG
# GST-Dm-Relish = biological target: T5, GST-Dm-Relish (Drosophila melanogaster, UniProt Q94527 99-473)
# T5 sequence: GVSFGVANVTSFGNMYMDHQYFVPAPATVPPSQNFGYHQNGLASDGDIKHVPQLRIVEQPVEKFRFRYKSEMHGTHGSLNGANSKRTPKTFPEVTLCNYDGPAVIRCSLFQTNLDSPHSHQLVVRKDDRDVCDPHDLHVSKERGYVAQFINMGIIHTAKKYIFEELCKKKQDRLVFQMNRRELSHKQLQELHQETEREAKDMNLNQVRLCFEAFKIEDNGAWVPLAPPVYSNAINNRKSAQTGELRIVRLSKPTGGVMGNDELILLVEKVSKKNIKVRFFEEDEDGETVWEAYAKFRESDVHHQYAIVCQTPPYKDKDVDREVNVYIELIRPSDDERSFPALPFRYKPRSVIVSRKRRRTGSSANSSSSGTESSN
# GST-Aq-NF-kB = biological target: T6, GST-Aq-NF-kB (Amphimedon queenslandica, UniProt A9Y5G7 2-389)
# T6 sequence: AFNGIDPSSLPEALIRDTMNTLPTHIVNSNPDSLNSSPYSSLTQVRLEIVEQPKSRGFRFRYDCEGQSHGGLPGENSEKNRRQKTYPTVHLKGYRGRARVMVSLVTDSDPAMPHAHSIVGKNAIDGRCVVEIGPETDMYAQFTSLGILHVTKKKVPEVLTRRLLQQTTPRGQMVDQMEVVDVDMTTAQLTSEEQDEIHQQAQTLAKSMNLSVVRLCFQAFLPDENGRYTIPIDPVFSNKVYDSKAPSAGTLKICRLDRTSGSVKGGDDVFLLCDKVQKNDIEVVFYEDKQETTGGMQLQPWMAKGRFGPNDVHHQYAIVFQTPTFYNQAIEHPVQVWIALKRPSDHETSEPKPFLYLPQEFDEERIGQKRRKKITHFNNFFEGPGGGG
# GST-Hu-p50 = GST-Hu-p50 (Homo sapiens, UniProt P19838 7-356)
# Chain of GST-Hu-p50 (P19838 7-356): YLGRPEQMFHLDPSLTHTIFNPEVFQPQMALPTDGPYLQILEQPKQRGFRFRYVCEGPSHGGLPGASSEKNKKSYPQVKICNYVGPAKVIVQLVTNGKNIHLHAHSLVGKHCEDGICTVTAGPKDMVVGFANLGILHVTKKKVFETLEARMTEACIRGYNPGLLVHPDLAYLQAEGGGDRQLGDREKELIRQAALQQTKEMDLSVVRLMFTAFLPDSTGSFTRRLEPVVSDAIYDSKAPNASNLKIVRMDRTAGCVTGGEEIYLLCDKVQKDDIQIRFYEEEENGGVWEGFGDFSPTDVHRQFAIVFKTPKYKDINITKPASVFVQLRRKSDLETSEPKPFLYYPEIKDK
Sequence,binding signal (GST-Ap-NF-kB RHD),binding signal [1],binding signal [2],binding signal (GST-Co-NF-kB),binding signal (GST-Dm-Relish),binding signal (GST-Aq-NF-kB),binding signal (GST-Hu-p50)
CCGATTAACATCAGGGGTTCCCATGATGTTAATCGGGTCTTGATTCGCTTGACGCTGCTG,4.04 z-score,2.36 z-score,1.37 z-score,1.64 z-score,10 z-score,4.49 z-score,2.64 z-score
CCGATTAACATCAGGGAATTGCATGATGTTAATCGGGTCTTGATTCGCTTGACGCTGCTG,2.48 z-score,4.23 z-score,4.1 z-score,2.6 z-score,1.11 z-score,3.49 z-score,3.1 z-score
CCGATTAACATCAGAGCCCCCCCTGATGTTAATCGGGTCTTGATTCGCTTGACGCTGCTG,4.71 z-score,3.96 z-score,3.31 z-score,3.1 z-score,4.58 z-score,4.2 z-score,3.47 z-score
CCGATTAACATCAGGGAATCACCTGATGTTAATCGGGTCTTGATTCGCTTGACGCTGCTG,6.2 z-score,6.62 z-score,6.17 z-score,2.45 z-score,10.3 z-score,6.99 z-score,5.35 z-score
CCGATTAACATCAAAACCCCCCCTGATGTTAATCGGGTCTTGATTCGCTTGACGCTGCTG,8.72 z-score,6.19 z-score,6.72 z-score,6.13 z-score,9.97 z-score,7.1 z-score,6.53 z-score
CCGATTAACATCATGAATTCCCATGATGTTAATCGGGTCTTGATTCGCTTGACGCTGCTG,1.57 z-score,3.03 z-score,3.14 z-score,2.17 z-score,3.29 z-score,2.61 z-score,2.73 z-score
CCGATTAACATCAAGGGGGTACTTGATGTTAATCGGGTCTTGATTCGCTTGACGCTGCTG,4.81 z-score,3.89 z-score,4.77 z-score,2.92 z-score,2.88 z-score,3.78 z-score,4.47 z-score
CCGATTAACATCAGGACAACCCCTGATGTTAATCGGGTCTTGATTCGCTTGACGCTGCTG,3.21 z-score,3.16 z-score,1.17 z-score,1.02 z-score,2.63 z-score,5.78 z-score,2.98 z-score
CCGATTAACATCAGGACTCCCCATGATGTTAATCGGGTCTTGATTCGCTTGACGCTGCTG,5.91 z-score,3.31 z-score,3.6 z-score,3.44 z-score,6.5 z-score,4.12 z-score,2.97 z-score
CCGATTAACATCAGACTTTCCCATGATGTTAATCGGGTCTTGATTCGCTTGACGCTGCTG,3 z-score,4.28 z-score,3.69 z-score,2.74 z-score,1.53 z-score,4.28 z-score,3.45 z-score
CCGATTAACATCAAGGGGTTCCCTGATGTTAATCGGGTCTTGATTCGCTTGACGCTGCTG,4.99 z-score,3.32 z-score,2.15 z-score,2.13 z-score,9.46 z-score,5.11 z-score,3.25 z-score
CCGATTAACATCAGGGACTACCCTGATGTTAATCGGGTCTTGATTCGCTTGACGCTGCTG,6.16 z-score,5.24 z-score,4.07 z-score,1.8 z-score,7.1 z-score,7.57 z-score,4.13 z-score
CCGATTAACATCAGGACATCCCCTGATGTTAATCGGGTCTTGATTCGCTTGACGCTGCTG,6.25 z-score,7.54 z-score,5.99 z-score,1.88 z-score,8.74 z-score,7.75 z-score,5.89 z-score
CCGATTAACATCAGGGGTTTTTATGATGTTAATCGGGTCTTGATTCGCTTGACGCTGCTG,8.01 z-score,8.52 z-score,7.26 z-score,2.38 z-score,8.58 z-score,7.14 z-score,7.21 z-score
CCGATTAACATCAAAATCCCCCATGATGTTAATCGGGTCTTGATTCGCTTGACGCTGCTG,9.1 z-score,9.28 z-score,10.2 z-score,6.67 z-score,8.88 z-score,7.37 z-score,7.45 z-score
CCGATTAACATCAGGATTCCCCCTGATGTTAATCGGGTCTTGATTCGCTTGACGCTGCTG,11.3 z-score,10.5 z-score,9.81 z-score,8.01 z-score,10.2 z-score,8.67 z-score,7.26 z-score
CCGATTAACATCAGGGGGAGGAATGATGTTAATCGGGTCTTGATTCGCTTGACGCTGCTG,5.2 z-score,4.58 z-score,6.46 z-score,7.99 z-score,2.99 z-score,4.59 z-score,4.89 z-score
CCGATTAACATCAGCAATTCCCCTGATGTTAATCGGGTCTTGATTCGCTTGACGCTGCTG,7.03 z-score,7.8 z-score,9.25 z-score,5.7 z-score,3.8 z-score,5.36 z-score,6.4 z-score
CCGATTAACATCAGGGGGGCGCATGATGTTAATCGGGTCTTGATTCGCTTGACGCTGCTG,3.86 z-score,3.14 z-score,3.06 z-score,3.25 z-score,4.09 z-score,4.07 z-score,4.13 z-score
CCGATTAACATCAGAACACCCCCTGATGTTAATCGGGTCTTGATTCGCTTGACGCTGCTG,5.58 z-score,4.69 z-score,4.4 z-score,3.33 z-score,4.87 z-score,5.48 z-score,5.09 z-score
CCGATTAACATCAGGGGGGACGATGATGTTAATCGGGTCTTGATTCGCTTGACGCTGCTG,5.01 z-score,4.55 z-score,4.5 z-score,5.85 z-score,3.77 z-score,4.63 z-score,3.85 z-score
CCGATTAACATCAGGGGGGAGTATGATGTTAATCGGGTCTTGATTCGCTTGACGCTGCTG,6.07 z-score,5.01 z-score,5.11 z-score,6.88 z-score,3.7 z-score,4.54 z-score,6.15 z-score
CCGATTAACATCAGGGGATGTACTGATGTTAATCGGGTCTTGATTCGCTTGACGCTGCTG,4.43 z-score,4.79 z-score,5.58 z-score,3.02 z-score,9.92 z-score,5.33 z-score,4.4 z-score
CCGATTAACATCACAAAAACCCCTGATGTTAATCGGGTCTTGATTCGCTTGACGCTGCTG,7.23 z-score,7.23 z-score,6.81 z-score,2.92 z-score,8.1 z-score,6.48 z-score,6.99 z-score
CCGATTAACATCAATACTCCCCCTGATGTTAATCGGGTCTTGATTCGCTTGACGCTGCTG,6.61 z-score,5.41 z-score,6.73 z-score,8.03 z-score,3.95 z-score,4.97 z-score,6.4 z-score

# From publication PMC5700166
